In PMC5540273 (PLoS ONE, 2017):

system: T1, DCAMKL3; conditions: concentration: 1 μM, replicates: in singlicate; n = 1
T1 construct: gene DCLK3
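Further: KINOMEscan kinase panel screen.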

Row | Compound | %Inh [%]
1 | COc1ccc(NC(=O)Nc2ccc(C)c(-c3ccc(C(=O)Nc4ccncc4)cc3)c2)cc1 [GSK1398475] | 9
2 | Clc1ccc(-c2cc(-c3c[nH]nc3-c3ccccn3)ccn2)cc1 [GW681251] | 0
3 | CC(C)(C)OC(=O)NC1CCCN(c2cc(-c3ccc4c(N)n[nH]c4c3)nc(N)n2)C1 (stereo not drawn) [GSK2286096] | 0
4 | CSc1ccc(NC2=C(c3ccccc3Cl)C(=O)NC2=O)cc1 [SB-342411] | 43
5 | COC(=O)c1cccc(NC(=O)NCCNc2ccnc(Nc3ccc(F)cc3)n2)c1 [GSK1379883] | 24
6 | Fc1cccc(COc2ccc(Nc3ncnc4sc(-c5ccc[nH]5)cc34)cc2Cl)c1 [GW707818] | 30
7 | c1ccc(-c2ccc3c(-c4ccnc(Nc5ccc6c(c5)OCCO6)n4)cnn3n2)cc1 [GW818941] | 0
8 | Fc1cccc(COc2ccc(Nc3ncnc4cc[nH]c34)cc2Cl)c1 | 8
9 | COc1cc2c(Nc3cccc(NC(=O)c4ccccc4)c3)ncnc2cc1OCCCN1CCOCC1 [GSK223810] | 16
10 | COc1ccc(NC(=O)c2ccc(-c3cc(-c4nnc(C)o4)ccc3C)cc2)cc1 [GW595885] | 2
11 | Cl.Fc1ccccc1COc1ccc(Nc2ncnc3ccc(-c4nnc(C(F)(F)F)o4)cc23)cc1Cl [GW424170] | 7
12 | CNc1nccc(-c2c(-c3ccc(F)cc3)ncn2CCCN2CCOCC2)n1 [SB-222516] | 19
13 | Cc1cc(N2CCC(NS(=O)(=O)c3ccc(F)cc3)CC2)nc(Nc2cccc(C#N)c2)n1.O=C(O)C(F)(F)F [GSK1653537] | 0
14 | Cn1ccc2ncnc(Oc3ccc(NC(=O)Nc4cccnc4)c(Cl)c3)c21 | 0
15 | O=C(c1ccc(-c2cc(-c3c[nH]nc3-c3ccccn3)ccn2)cc1)N1CCCC1 [GW792479] | 0
16 | Nc1nc(-c2ccc3c(N)n[nH]c3c2)cc(N2CCC[C@@H](C(=O)Nc3ccccc3)C2)n1.O=C(O)C(F)(F)F.O=C(O)C(F)(F)F [GSK2288359] | 0
17 | Cl.Cl.c1ccc(-c2cc3ccncc3cc2OC2CCNCC2)cc1 [GSK1122999] | 30
18 | Fc1ccc(-c2ncn(CCCNCc3ccccc3)c2-c2ccncc2)cc1 | 15

Row | Compound | %Inh [%]
19 | CCn1c(-c2ccncc2)nc2cnccc21 [SB-735216] | 0
20 | C[C@H]1CC[C@@H](C(=O)Nc2ccccc2)CN1c1cc(-c2ccc3c(N)n[nH]c3c2)nc(N)n1 [GSK2283293] | 8
21 | NC(=O)c1sc(-n2cnc3ccccc32)cc1OCc1ccccc1F [GSK1024306] | 0
22 | Cl.Cn1ccc(-c2cccc(Nc3ccnc4cc(-c5nccs5)ccc34)c2)n1 [GW525701] | 26
23 | FC(F)(F)c1cc(Nc2nccc(-c3c(-c4ccc(Cl)cc4)nn4ncccc34)n2)ccc1Cl [GW829351] | 0
24 | N#Cc1ccc(Oc2ccc(Nc3ncnc4cc[nH]c34)cc2Cl)cc1 | 20
25 | OCCOCCn1ccc2ncnc(Nc3ccc(Oc4cccc(Cl)c4)c(Cl)c3)c21 | 0
26 | Fc1cccc(COc2ccc(Nc3ncnc4nn5ccccc5c34)cc2Cl)c1 [GW689066] | 9
27 | Nc1nc(-c2ccccn2)c(-c2ccnc3ccccc23)s1 [GW548057] | 6
28 | CCCc1ccc(S(=O)(=O)NC2CCN(c3ccnc(Nc4ccc(OC)cc4)n3)C2)cc1 (stereo not drawn) [GSK1379737] | 0
29 | Cc1ccc(O)cc1Nc1cc(C(F)(F)F)nc2ccc(-c3ccncc3)cc12 [GW630823] | 15
30 | CNc1nccc(-c2c(-c3ccc(F)cc3)ncn2C2CCN(C)CC2)n1 [SB-222903] | 0
31 | Nc1nc(-c2cccnc2)c(-c2ccnc3ccccc23)s1 [GW684083] | 14
32 | O=C(Nc1ccccc1)Nc1ccc(Oc2ccc3nccn3n2)cc1 | 59
33 | CC(C)(C)c1ccc(-n2cnc3c(N)ncnc32)cc1 [SKF-97263] | 0
34 | Cc1ccc(NC(=O)c2cccc(C#N)c2)cc1-c1ccc(C(=O)Nc2ccncc2)cc1 [GSK1398463] | 0
35 | Cc1ccc(C)c(NC(=O)NCCNc2ccnc(Nc3ccc(F)cc3)n2)c1 [GSK1379878] | 0
36 | Nc1nccc2scc(-c3ccc4c(c3)CCN4C(=O)Cc3cc(F)ccc3F)c12 [GSK2587663] | 11

system: DDR1; conditions: concentration: 1 μM, replicates: in singlicate; n = 1

Row | Compound | %Inh [%]
37 | COc1ccc(NC(=O)Nc2ccc(C)c(-c3ccc(C(=O)Nc4ccncc4)cc3)c2)cc1 [GSK1398475] | 88
38 | Clc1ccc(-c2cc(-c3c[nH]nc3-c3ccccn3)ccn2)cc1 [GW681251] | 73
39 | CC(C)(C)OC(=O)NC1CCCN(c2cc(-c3ccc4c(N)n[nH]c4c3)nc(N)n2)C1 (stereo not drawn) [GSK2286096] | 0
40 | CSc1ccc(NC2=C(c3ccccc3Cl)C(=O)NC2=O)cc1 [SB-342411] | 10
41 | COC(=O)c1cccc(NC(=O)NCCNc2ccnc(Nc3ccc(F)cc3)n2)c1 [GSK1379883] | 0
42 | Fc1cccc(COc2ccc(Nc3ncnc4sc(-c5ccc[nH]5)cc34)cc2Cl)c1 [GW707818] | 4
43 | c1ccc(-c2ccc3c(-c4ccnc(Nc5ccc6c(c5)OCCO6)n4)cnn3n2)cc1 [GW818941] | 0
44 | Fc1cccc(COc2ccc(Nc3ncnc4cc[nH]c34)cc2Cl)c1 | 9
45 | COc1cc2c(Nc3cccc(NC(=O)c4ccccc4)c3)ncnc2cc1OCCCN1CCOCC1 [GSK223810] | 12
46 | COc1ccc(NC(=O)c2ccc(-c3cc(-c4nnc(C)o4)ccc3C)cc2)cc1 [GW595885] | 13
47 | Cl.Fc1ccccc1COc1ccc(Nc2ncnc3ccc(-c4nnc(C(F)(F)F)o4)cc23)cc1Cl [GW424170] | 6
48 | CNc1nccc(-c2c(-c3ccc(F)cc3)ncn2CCCN2CCOCC2)n1 [SB-222516] | 0
49 | Cc1cc(N2CCC(NS(=O)(=O)c3ccc(F)cc3)CC2)nc(Nc2cccc(C#N)c2)n1.O=C(O)C(F)(F)F [GSK1653537] | 0
50 | Cn1ccc2ncnc(Oc3ccc(NC(=O)Nc4cccnc4)c(Cl)c3)c21 | 99.3
51 | O=C(c1ccc(-c2cc(-c3c[nH]nc3-c3ccccn3)ccn2)cc1)N1CCCC1 [GW792479] | 0
52 | Nc1nc(-c2ccc3c(N)n[nH]c3c2)cc(N2CCC[C@@H](C(=O)Nc3ccccc3)C2)n1.O=C(O)C(F)(F)F.O=C(O)C(F)(F)F [GSK2288359] | 0
53 | Cl.Cl.c1ccc(-c2cc3ccncc3cc2OC2CCNCC2)cc1 [GSK1122999] | 9
54 | Fc1ccc(-c2ncn(CCCNCc3ccccc3)c2-c2ccncc2)cc1 | 18

Row | Compound | %Inh [%]
55 | CCn1c(-c2ccncc2)nc2cnccc21 [SB-735216] | 0
56 | C[C@H]1CC[C@@H](C(=O)Nc2ccccc2)CN1c1cc(-c2ccc3c(N)n[nH]c3c2)nc(N)n1 [GSK2283293] | 0
57 | NC(=O)c1sc(-n2cnc3ccccc32)cc1OCc1ccccc1F [GSK1024306] | 19
58 | Cl.Cn1ccc(-c2cccc(Nc3ccnc4cc(-c5nccs5)ccc34)c2)n1 [GW525701] | 52
59 | FC(F)(F)c1cc(Nc2nccc(-c3c(-c4ccc(Cl)cc4)nn4ncccc34)n2)ccc1Cl [GW829351] | 78
60 | N#Cc1ccc(Oc2ccc(Nc3ncnc4cc[nH]c34)cc2Cl)cc1 | 9
61 | OCCOCCn1ccc2ncnc(Nc3ccc(Oc4cccc(Cl)c4)c(Cl)c3)c21 | 0
62 | Fc1cccc(COc2ccc(Nc3ncnc4nn5ccccc5c34)cc2Cl)c1 [GW689066] | 0
63 | Nc1nc(-c2ccccn2)c(-c2ccnc3ccccc23)s1 [GW548057] | 0
64 | CCCc1ccc(S(=O)(=O)NC2CCN(c3ccnc(Nc4ccc(OC)cc4)n3)C2)cc1 (stereo not drawn) [GSK1379737] | 15
65 | Cc1ccc(O)cc1Nc1cc(C(F)(F)F)nc2ccc(-c3ccncc3)cc12 [GW630823] | 40
66 | CNc1nccc(-c2c(-c3ccc(F)cc3)ncn2C2CCN(C)CC2)n1 [SB-222903] | 65
67 | Nc1nc(-c2cccnc2)c(-c2ccnc3ccccc23)s1 [GW684083] | 0
68 | O=C(Nc1ccccc1)Nc1ccc(Oc2ccc3nccn3n2)cc1 | 98.6
69 | CC(C)(C)c1ccc(-n2cnc3c(N)ncnc32)cc1 [SKF-97263] | 27
70 | Cc1ccc(NC(=O)c2cccc(C#N)c2)cc1-c1ccc(C(=O)Nc2ccncc2)cc1 [GSK1398463] | 100
71 | Cc1ccc(C)c(NC(=O)NCCNc2ccnc(Nc3ccc(F)cc3)n2)c1 [GSK1379878] | 1
72 | Nc1nccc2scc(-c3ccc4c(c3)CCN4C(=O)Cc3cc(F)ccc3F)c12 [GSK2587663] | 10
